The text below walks through data of publication PMC4081100, “A DNA-binding-site landscape and regulatory network analysis for NAC transcription factors in Arabidopsis thaliana”.

Common to all, as to test: universal protein binding microarray (PBM); transcription factors of Arabidopsis thaliana; high values mean tight binding
The target in one test is T1, GST-ANAC092(1-176) (Arabidopsis thaliana, UniProt Q9FKA0 1-176).
T1 sequence: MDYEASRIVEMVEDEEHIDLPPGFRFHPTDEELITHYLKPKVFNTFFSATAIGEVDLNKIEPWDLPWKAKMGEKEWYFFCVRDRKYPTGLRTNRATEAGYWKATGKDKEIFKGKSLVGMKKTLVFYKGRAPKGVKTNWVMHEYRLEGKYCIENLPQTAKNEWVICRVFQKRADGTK
The conditions noted are these: protein: recombinant; tags: GST; chain copies: 2; dsDNA, one strand shown. Summed up: (§1)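 Protein amounts were determined by A280 or anti-GST western blot after glutathione–Sepharose 4B purification of GST-tagged proteins induced in cells, with zinc acetate included for zinc-finger proteins. Duplicate runs at 200 to 500 nM final were done on custom all-10-mer Agilent 4 × 180K arrays made double-stranded by primer extension. The normalised enrichment score (E-score) over gapped and ungapped 8-mers is the measure of binding.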

Another test addresses GST-NTL6(1-168) (Arabidopsis thaliana, UniProt Q9SCK6 1-168). The conditions noted are these: protein: recombinant; tags: GST; chain copies: 2; dsDNA, one strand shown. The gist of the method:
as §1

The target of the next test is T2, GST-ANAC019 NAC domain (Arabidopsis thaliana, UniProt Q9C932 14-162).
T2 sequence: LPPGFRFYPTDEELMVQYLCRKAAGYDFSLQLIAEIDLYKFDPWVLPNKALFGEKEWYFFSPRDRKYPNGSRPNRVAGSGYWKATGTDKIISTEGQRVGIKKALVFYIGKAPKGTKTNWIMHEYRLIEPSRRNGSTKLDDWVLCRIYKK
The conditions noted are these: protein: recombinant; tags: GST; chain copies: 2; dsDNA, one strand shown. Summed up:
as §1

The next test has as its target T3, GST-ANAC055(1-171) (Arabidopsis thaliana, UniProt Q9LDY8 1-171).
T3 sequence: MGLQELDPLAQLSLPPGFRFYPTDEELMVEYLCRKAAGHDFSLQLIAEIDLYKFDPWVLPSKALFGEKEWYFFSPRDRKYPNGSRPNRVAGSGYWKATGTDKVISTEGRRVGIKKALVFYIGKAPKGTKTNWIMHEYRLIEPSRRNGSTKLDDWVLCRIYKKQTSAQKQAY
The conditions noted are these: protein: recombinant; tags: GST; chain copies: 2; dsDNA, one strand shown. The gist of the method: as §1

In another test the target is T4, GST-ATAF1 NAC domain (Arabidopsis thaliana, UniProt Q39013 7-158).
T4 sequence: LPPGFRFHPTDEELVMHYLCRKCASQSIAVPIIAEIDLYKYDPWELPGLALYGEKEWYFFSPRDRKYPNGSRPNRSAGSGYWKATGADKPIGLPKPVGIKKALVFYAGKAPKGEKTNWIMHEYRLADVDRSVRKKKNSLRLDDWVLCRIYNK
The conditions noted are these: protein: recombinant; tags: GST; chain copies: 2; dsDNA, one strand shown. Summed up: as §1

For test [1], the target named is T5, GST-ANAC092(1-285) full length (Arabidopsis thaliana, UniProt Q9FKA0 1-285).
T5 sequence: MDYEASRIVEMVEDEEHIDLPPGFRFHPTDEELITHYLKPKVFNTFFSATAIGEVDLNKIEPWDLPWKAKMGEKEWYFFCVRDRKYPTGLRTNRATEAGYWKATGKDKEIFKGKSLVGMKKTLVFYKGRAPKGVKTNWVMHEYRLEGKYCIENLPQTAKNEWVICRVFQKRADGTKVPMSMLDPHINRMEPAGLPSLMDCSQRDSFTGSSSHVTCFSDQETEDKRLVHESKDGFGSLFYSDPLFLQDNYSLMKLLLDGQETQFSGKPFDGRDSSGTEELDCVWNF
The conditions noted are these: protein: recombinant; tags: GST; chain copies: 2; dsDNA, one strand shown. The gist of the method:
as §1

Another test has as its target T6, GST-NAP(1-166) (Arabidopsis thaliana, UniProt O49255 1-166).
T6 sequence: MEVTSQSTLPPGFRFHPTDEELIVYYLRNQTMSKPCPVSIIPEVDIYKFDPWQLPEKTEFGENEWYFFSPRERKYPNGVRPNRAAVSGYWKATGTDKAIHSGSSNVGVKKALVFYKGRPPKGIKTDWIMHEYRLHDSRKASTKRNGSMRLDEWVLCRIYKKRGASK
The conditions noted are these: protein: recombinant; tags: GST; chain copies: 2; dsDNA, one strand shown. Summed up:
as §1

The target of the next test is T7, GST-NST2(1-184) (Arabidopsis thaliana, UniProt Q9M274 1-184).
T7 sequence: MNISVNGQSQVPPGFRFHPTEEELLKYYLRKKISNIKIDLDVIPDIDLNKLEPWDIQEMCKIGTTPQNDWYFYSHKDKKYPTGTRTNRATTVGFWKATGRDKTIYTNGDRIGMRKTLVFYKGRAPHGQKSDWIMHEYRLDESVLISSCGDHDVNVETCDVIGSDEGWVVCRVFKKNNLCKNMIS
The conditions noted are these: protein: recombinant; tags: GST; chain copies: 2; dsDNA, one strand shown. Summed up: as §1

The next test deals with T8, GST-NTL8 NAC domain (Arabidopsis thaliana, UniProt Q9XIN7 14-156).
T8 sequence: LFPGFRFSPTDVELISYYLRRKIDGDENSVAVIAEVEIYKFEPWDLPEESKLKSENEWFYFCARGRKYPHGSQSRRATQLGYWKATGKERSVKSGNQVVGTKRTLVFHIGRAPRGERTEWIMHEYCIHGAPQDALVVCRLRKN
The conditions noted are these: protein: recombinant; tags: GST; chain copies: 2; dsDNA, one strand shown. Summed up: as §1

The target of another test is T9, GST-SND1(1-203) (Arabidopsis thaliana, UniProt Q9LPI7 1-203).
T9 sequence: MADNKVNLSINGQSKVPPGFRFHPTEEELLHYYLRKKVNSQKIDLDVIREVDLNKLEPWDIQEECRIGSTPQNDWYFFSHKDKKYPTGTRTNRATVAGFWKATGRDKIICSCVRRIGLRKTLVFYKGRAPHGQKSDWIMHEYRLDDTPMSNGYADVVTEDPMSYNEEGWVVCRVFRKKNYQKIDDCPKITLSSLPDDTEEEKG
The conditions noted are these: protein: recombinant; tags: GST; chain copies: 2; dsDNA, one strand shown. The gist of the method: as §1

In the next test the target is T10, GST-VND3 NAC domain (Arabidopsis thaliana, UniProt Q9FH59 12-162).
T10 sequence: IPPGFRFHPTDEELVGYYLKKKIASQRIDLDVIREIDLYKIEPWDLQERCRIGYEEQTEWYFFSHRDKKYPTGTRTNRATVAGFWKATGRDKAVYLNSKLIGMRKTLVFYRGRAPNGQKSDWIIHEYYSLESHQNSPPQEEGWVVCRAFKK
The conditions noted are these: protein: recombinant; tags: GST; chain copies: 2; dsDNA, one strand shown. The gist of the method: as §1

The target of another test is T11, GST-VND7 NAC domain (Arabidopsis thaliana, UniProt Q9C8W9 9-158).
T11 sequence: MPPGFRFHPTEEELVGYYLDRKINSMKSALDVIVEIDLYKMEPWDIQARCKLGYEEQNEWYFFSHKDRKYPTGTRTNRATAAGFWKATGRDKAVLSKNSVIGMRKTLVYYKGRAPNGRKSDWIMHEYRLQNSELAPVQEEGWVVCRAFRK
The conditions noted are these: protein: recombinant; tags: GST; chain copies: 2; dsDNA, one strand shown. Summed up: as §1

A further test deals with GST-WRKY1(266-371) (Arabidopsis thaliana, UniProt Q9SI37 266-371). The conditions noted are these: protein: recombinant; tags: GST; dsDNA, one strand shown. Summed up: as §1
GST-WRKY1(266-371), sequence (Q9SI37 266-371): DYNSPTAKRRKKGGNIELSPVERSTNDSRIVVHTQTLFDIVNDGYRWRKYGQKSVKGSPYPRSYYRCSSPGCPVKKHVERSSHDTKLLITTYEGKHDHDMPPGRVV

GST-NTL6(1-168), sequence (Q9SCK6 1-168): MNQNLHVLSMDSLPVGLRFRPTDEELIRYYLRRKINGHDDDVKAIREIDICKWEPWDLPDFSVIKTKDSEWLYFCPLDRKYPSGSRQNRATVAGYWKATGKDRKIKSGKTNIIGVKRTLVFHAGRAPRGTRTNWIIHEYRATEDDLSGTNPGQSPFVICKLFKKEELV

Regarding ACGTAAGT, the binding signal with GST-ANAC092(1-176) amounted to 0.357 E-score; in the test with GST-NTL6(1-168), 0.212 E-score; with GST-ANAC019 NAC domain it was 0.418 E-score; with GST-ANAC055(1-171) it was 0.402 E-score; with GST-ATAF1 NAC domain, 0.407 E-score; in test [1], 0.39 E-score. Further, the binding signal was determined as 0.344 E-score with GST-NAP(1-166); 0.233 E-score in the test with GST-NST2(1-184); 0.125 E-score with GST-NTL8 NAC domain; 0.35 E-score with GST-SND1(1-203); 0.414 E-score with GST-VND3 NAC domain; 0.42 E-score with GST-VND7 NAC domain. Besides, the binding signal with GST-WRKY1(266-371) stood at 0.112 E-score.
As to AGACGTGA, the binding signal in the test with GST-ANAC092(1-176) came to 0.217 E-score; in the test with GST-NTL6(1-168) it was 0.0777 E-score; in the test with GST-ANAC019 NAC domain, 0.425 E-score; in the test with GST-ANAC055(1-171), 0.368 E-score; in the test with GST-ATAF1 NAC domain it was 0.356 E-score; in [1], 0.272 E-score. Also, the binding signal with GST-NAP(1-166) was 0.223 E-score; in the test with GST-NST2(1-184), 0.157 E-score; in the test with GST-NTL8 NAC domain, 0.116 E-score; in the test with GST-SND1(1-203), 0.25 E-score; in the test with GST-VND3 NAC domain it was 0.358 E-score; with GST-VND7 NAC domain, 0.348 E-score. In addition, in the test with GST-WRKY1(266-371), the binding signal was 0.116 E-score.
Take ACGTAAAG: the binding signal amounted to 0.402 E-score with GST-ANAC092(1-176); 0.0957 E-score in the test with GST-NTL6(1-168); 0.367 E-score in the test with GST-ANAC019 NAC domain; 0.317 E-score with GST-ANAC055(1-171); 0.301 E-score with GST-ATAF1 NAC domain; 0.421 E-score in [1]. The binding signal with GST-NAP(1-166) was determined as 0.255 E-score; with GST-NST2(1-184), 0.319 E-score; with GST-NTL8 NAC domain it was 0.0757 E-score; with GST-SND1(1-203), 0.41 E-score; with GST-VND3 NAC domain, 0.359 E-score; with GST-VND7 NAC domain, 0.283 E-score. Moreover, the binding signal with GST-WRKY1(266-371) stood at 0.103 E-score.
For ACACGCAA, the binding signal in the test with GST-ANAC092(1-176) was found to be 0.498 E-score; with GST-NTL6(1-168), 0.0863 E-score; with GST-ANAC019 NAC domain, 0.484 E-score; with GST-ANAC055(1-171) it was 0.473 E-score; with GST-ATAF1 NAC domain, 0.439 E-score; in [1] it was 0.498 E-score. For the same sequence, the binding signal is 0.487 E-score with GST-NAP(1-166); 0.47 E-score in the test with GST-NST2(1-184); 0.218 E-score with GST-NTL8 NAC domain; 0.477 E-score with GST-SND1(1-203); 0.477 E-score with GST-VND3 NAC domain; 0.482 E-score with GST-VND7 NAC domain. Also, the binding signal in the test with GST-WRKY1(266-371) was 0.172 E-score.
On to ATGCGTAC, for which the binding signal in the test with GST-ANAC092(1-176) stood at 0.362 E-score; with GST-NTL6(1-168), 0.0817 E-score; in the test with GST-ANAC019 NAC domain, 0.191 E-score; with GST-ANAC055(1-171), 0.17 E-score; with GST-ATAF1 NAC domain, 0.229 E-score; in [1], 0.414 E-score. The binding signal in the test with GST-NAP(1-166) worked out at 0.237 E-score; with GST-NST2(1-184), 0.192 E-score; in the test with GST-SND1(1-203), 0.292 E-score; with GST-VND3 NAC domain, 0.235 E-score; with GST-VND7 NAC domain, 0.21 E-score; with GST-WRKY1(266-371), 0.0545 E-score.
In the case of TCACGCAA, the binding signal with GST-ANAC092(1-176) was 0.488 E-score; in the test with GST-NTL6(1-168), 0.0728 E-score; with GST-ANAC019 NAC domain, 0.467 E-score; with GST-ANAC055(1-171), 0.398 E-score; with GST-ATAF1 NAC domain, 0.336 E-score; in test [1], 0.488 E-score. Further, the binding signal came to 0.433 E-score with GST-NAP(1-166); 0.396 E-score with GST-NST2(1-184); 0.177 E-score with GST-NTL8 NAC domain; 0.473 E-score with GST-SND1(1-203); 0.448 E-score in the test with GST-VND3 NAC domain; 0.462 E-score with GST-VND7 NAC domain. The binding signal with GST-WRKY1(266-371) stood at 0.0966 E-score.
